Assay results from PubChem BioAssay AID1159580 (chemical genetic matrix, 2015).
Where “and” joins values, the source holds several entries; their conditions need not be identical. Equal values may be shown once. Out of some 5,500 compounds screened, about 2,000 (36%) were called active. Not shown: some 18% with an inconclusive outcome. Cut-off read from the data, not from the text of the source: active = normalized growth mostly below about 0.91 (no sharp cut-off); inconclusive = no clear call, values can overlap the other calls; inactive = mostly above about 0.92. The list shows a part of the results.

Assay: chemical genetic growth profiling, strain panel (AID 1159580);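 note: tested at 20 µM; growth read once vehicle control cultures reached saturation at 30 °C; 1 = growth at the plate median or of vehicle wells; lower values mean less growth of the strain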
Conditions: S. cerevisiae deletion strains, growth OD

Measured: normalized growth

Cn1c(=O)[nH]c(=O)c2[nH]cnc21
inactive: locus YAL013W, strain DEP1, active compounds read low 0.993 | locus YAL021C, strain ccr4, active compounds read low 0.997 | locus YAL026C, strain drs2, active compounds read low 0.989 | locus YAL030W, strain snc1, active compounds read low 0.995 | locus YBL061C, strain skt5, active compounds read low 1.01 | locus YBR009C, strain hhf1, active compounds read low 0.999 | locus YBR021W, strain FUR4, active compounds read low 0.991 | locus YBR023C, strain chs3, active compounds read low 0.985 | locus YBR171W, strain sec66, active compounds read low 0.982 | locus YBR229C, strain ROT2, active compounds read low 0.987 | locus YBR231C, strain swc5, active compounds read low 0.993 | locus YBR279W, strain paf1, active compounds read low 0.988 | locus YCL011C, strain gbp2, active compounds read low 1 | locus YCL016C, strain dcc1, active compounds read low 0.987 | locus YCL029C, strain bik1, active compounds read low 0.971 | locus YCL061C, strain MRC1, active compounds read low 0.981 | locus YCL069W, strain vba3, active compounds read low 0.999 | locus YCR088W, strain abp1, active compounds read low 0.988 | locus YDL005C, strain med2, active compounds read low 0.966 | locus YDL035C, strain GPR1, active compounds read low 1 | locus YDL040C, strain nat1, active compounds read low 0.99 | locus YDL074C, strain BRE1, active compounds read low 1.01 | locus YDL101C, strain DUN1, active compounds read low 0.984 | locus YDL134C, strain PPH21, active compounds read low 0.999 | locus YDL185W, strain tfp1, active compounds read low 0.955 | locus YDL192W, strain arf1, active compounds read low 0.981 | locus YDR001C, strain nth1, active compounds read low 0.996 | locus YDR069C, strain doa4, active compounds read low 0.971 | locus YDR101C, strain arx1, active compounds read low 0.981 | locus YDR137W, strain rgp1, active compounds read low 0.979 | locus YDR150W, strain NUM1, active compounds read low 0.994 | locus YDR159W, strain sac3, active compounds read low 0.956 | locus YDR162C, strain NBP2, active compounds read low 0.988 | locus YDR195W, strain ref2 1 | locus YDR297W, strain sur2, active compounds read low 1 | locus YDR318W, strain mcm21, active compounds read low 0.98 | locus YDR334W, strain swr1, active compounds read low 1.01 | locus YDR335W, strain msn5, active compounds read low 0.997 | locus YDR388W, active compounds read low 0.966 | locus YDR392W, strain spt3, active compounds read low 0.941 | locus YDR502C, strain sam2, active compounds read low 0.982 | locus YEL003W, strain gim4, active compounds read low 1 | locus YEL037C, strain rad23, active compounds read low 1 | locus YEL061C, strain CIN8 (second series), active compounds read low 0.999 | locus YEL061C, strain CIN8, active compounds read low 0.994 | locus YER015W, strain faa2, active compounds read low 0.996 | locus YER016W, strain bim1, active compounds read low 1.01 | locus YER110C, active compounds read low 0.969 | locus YER111C, strain swi4, active compounds read low 1 | locus YER155C, strain BEM2 (second series), active compounds read low 0.981 | locus YER155C, strain BEM2, active compounds read low 0.989 | locus YER167W, strain BCK2, active compounds read low 0.975 | locus YFR010W, strain ubp6, active compounds read low 1 | locus YGL078C, strain dbp3, active compounds read low 0.969 | locus YGL086W, strain mad1, active compounds read low 0.977 | locus YGL167C, strain pmr1, active compounds read low 1 | locus YGL173C, strain kem1, active compounds read low 0.991 | locus YGL227W, strain vid30, active compounds read low 0.999 | locus YGL240W, strain doc1, active compounds read low 0.969 | locus YGL248W, strain PDE1, active compounds read low 0.983 | locus YGL253W, strain hxk2, active compounds read low 0.975 | locus YGR078C, strain PAC10, active compounds read low 0.996 | locus YGR135W, strain pre9, active compounds read low 0.977 | locus YGR229C, strain SMI1, active compounds read low 0.993 | locus YGR252W, strain gcn5, active compounds read low 1.06 | locus YHR013C, strain ard1, active compounds read low 0.975 | locus YHR027C, strain rpn1, active compounds read low 0.983 | locus YHR030C, strain SLT2, active compounds read low 0.981 and 0.987 | locus YHR079C, strain IRE1 (second series), active compounds read low 0.97 | locus YHR079C, strain IRE1, active compounds read low 0.984 | locus YHR094C, strain hxt1, active compounds read low 0.977 | locus YHR129C, strain ARP1, active compounds read low 0.994 | locus YHR142W, strain chs7, active compounds read low 1 | locus YHR200W, strain rpn10, active compounds read low 0.968 | locus YIL066C, strain RNR3, active compounds read low 0.988 | locus YIL073C, strain SPO22, active compounds read low 0.935 | locus YIL125W, strain kgd1, active compounds read low 0.971 | locus YIR030C, strain dcg1, active compounds read low 0.967 | locus YJL092W, strain hpr5, active compounds read low 0.996 | locus YJL095W, strain BCK1 (second series), active compounds read low 0.999 | locus YJL095W, strain BCK1, active compounds read low 0.977 and 0.976 | locus YJL115W, strain asf1, active compounds read low 0.973 | locus YJL129C, strain trk1, active compounds read low 0.968 | locus YJL134W, strain LCB3, active compounds read low 0.987 | locus YJL154C, strain vps35, active compounds read low 0.998 | locus YJL164C, strain tpk1, active compounds read low 1.01 | locus YJL166W, strain qcr8, active compounds read low 1 | locus YJL168C, strain set2, active compounds read low 0.973 | locus YJL187C, strain SWE1 (second series), active compounds read low 0.987 | locus YJR043C, strain POL32, active compounds read low 1 | locus YJR066W, strain TOR1, active compounds read low 0.911
